Records with an inconclusive call do not appear. More than one record can exist for a structure, and the calls need not agree. The source made the active and inactive calls. Rule for the calls: active = hit-call score of the fitted dose curve at least 0.9, where 1 is the maximum; inconclusive = response in the unintended direction; inactive = score below 0.9.

Chain of Bile acid receptor (Homo sapiens) (Q96RI1 whole entry, looked up, the tested form may be a part): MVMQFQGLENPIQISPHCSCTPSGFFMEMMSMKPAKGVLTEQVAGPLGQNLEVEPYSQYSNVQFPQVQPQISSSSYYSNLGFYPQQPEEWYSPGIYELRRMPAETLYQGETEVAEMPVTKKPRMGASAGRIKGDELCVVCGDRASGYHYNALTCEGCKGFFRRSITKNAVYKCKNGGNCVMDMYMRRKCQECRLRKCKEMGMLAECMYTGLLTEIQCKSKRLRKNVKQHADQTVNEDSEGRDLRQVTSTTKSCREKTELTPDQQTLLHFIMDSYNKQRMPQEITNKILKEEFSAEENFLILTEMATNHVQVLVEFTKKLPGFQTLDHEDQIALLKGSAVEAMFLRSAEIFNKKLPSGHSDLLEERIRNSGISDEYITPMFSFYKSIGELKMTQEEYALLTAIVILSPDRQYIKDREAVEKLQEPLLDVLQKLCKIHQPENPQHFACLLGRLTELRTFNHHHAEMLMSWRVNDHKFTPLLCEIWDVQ
Chain of Glucocorticoid receptor (Homo sapiens) (P04150 whole entry, looked up): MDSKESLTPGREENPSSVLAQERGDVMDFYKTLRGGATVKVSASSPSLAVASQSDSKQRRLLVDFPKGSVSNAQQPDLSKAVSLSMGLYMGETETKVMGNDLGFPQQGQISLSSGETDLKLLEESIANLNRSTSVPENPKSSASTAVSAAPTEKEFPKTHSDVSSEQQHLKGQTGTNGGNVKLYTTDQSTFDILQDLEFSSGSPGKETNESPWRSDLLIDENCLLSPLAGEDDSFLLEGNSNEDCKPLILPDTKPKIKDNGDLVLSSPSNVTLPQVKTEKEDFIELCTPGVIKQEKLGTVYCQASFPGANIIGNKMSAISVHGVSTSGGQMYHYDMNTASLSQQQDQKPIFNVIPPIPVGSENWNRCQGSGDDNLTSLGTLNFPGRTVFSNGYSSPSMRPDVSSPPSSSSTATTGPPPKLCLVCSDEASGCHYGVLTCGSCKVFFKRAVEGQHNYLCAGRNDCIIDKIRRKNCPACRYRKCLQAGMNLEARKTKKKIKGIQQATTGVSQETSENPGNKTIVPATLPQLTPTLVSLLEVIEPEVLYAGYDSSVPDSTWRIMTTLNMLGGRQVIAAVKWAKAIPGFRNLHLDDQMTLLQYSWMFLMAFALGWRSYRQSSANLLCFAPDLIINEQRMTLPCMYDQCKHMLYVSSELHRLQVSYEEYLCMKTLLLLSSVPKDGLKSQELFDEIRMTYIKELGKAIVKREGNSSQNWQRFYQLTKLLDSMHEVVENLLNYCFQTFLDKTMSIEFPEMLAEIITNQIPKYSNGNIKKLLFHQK

The first assay has as its target Glucocorticoid receptor (Homo sapiens) (UniProt P04150). In words: ATG_GR_TRANS: Attagene TRANS-FACTORIAL HepG2 Assay for human Glucocorticoid Receptor (GR) (AID 2282978).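 Note: activators score as hits since higher reporter transcript over DMSO is fitted.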 To be noted: HepG2 Attagene TRANS GR reporter, mRNA transcription. An outline of the steps:
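Multiplexed TRANS reporter system, HepG2; 24 h exposure; RNA → oligo(dT) RT → reporter-specific PCR → 6-FAM primer extension → HpaI cut → CE fluorescence. Gain-of-signal vs DMSO.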
With `O=C(CC(=O)C(F)(F)C(F)(F)F)C(F)(F)F`, the compound was classed as inactive.
Take `O=C(O)C(F)(F)C(F)(F)C(F)(F)C(F)(F)C(F)(F)C(F)(F)C(F)(F)C(F)(F)Cl`: the result was inactive.
Same read-out and setting: the entry for `O=C(O)C(F)(F)C(F)(F)C(F)(F)C(F)(F)C(F)(F)C(F)(F)C(F)(F)C(F)(F)C(F)(F)C(F)(F)C(F)(F)C(F)(F)C(F)(F)F` is “inactive”.
As to `CC/C=C\CCOC(C)=O`, the compound was called inactive.
Consider `c1ccc(B(c2ccccc2)c2ccccc2)cc1`, for which the compound was called inactive.
Turning to `OCCCC(F)(F)C(F)(F)C(F)(F)C(F)(F)C(F)(F)C(F)(F)C(F)(F)F`, the result was inactive.
Regarding `CCCCCCCCC(F)(F)C(F)(F)C(F)(F)C(F)(F)C(F)(F)C(F)(F)F`, the compound was classed as inactive.
Take `FC(F)(F)C(F)(F)C(F)(F)C(F)(F)C(F)(F)C(F)(F)C(F)(F)C(F)(F)F`: the compound was classed as inactive.
Take `CC(CCl)OP(=O)(OC(C)CCl)OC(C)CCl` (centres undefined): the result was inactive.

In the next assay the target is Bile acid receptor (Homo sapiens) (UniProt Q96RI1). In words: ATG_FXR_TRANS: Attagene TRANS-FACTORIAL HepG2 Assay for Farnesoid X Receptor (FXR) (AID 2282979).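 Note: hits raise reporter mRNA above DMSO so AC50 marks FXR activation.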 Conditions: HepG2 Attagene TRANS FXR-GAL4 reporter transcription. An outline of the steps:
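Read-out: fluorescent reporter transcripts quantified by capillary electrophoresis after RT-PCR of total RNA. Source cells were HepG2 transiently carrying chimeric NR-GAL4 plus GAL4-UAS reporter units, dosed 24 h. Activity fitted upward relative to DMSO baseline.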
Turning to `O=P(O)(O)OCCC(F)(F)C(F)(F)C(F)(F)C(F)(F)C(F)(F)C(F)(F)F`, the compound was called inactive.
On to `[Co]`, for which the compound was called inactive.
With `O=C(CC(=O)C(F)(F)C(F)(F)F)C(F)(F)F`, the outcome was inactive.
As to `O=C(O)C(F)(F)C(F)(F)C(F)(F)C(F)(F)C(F)(F)C(F)(F)C(F)(F)C(F)(F)Cl`, the AC50 was 82.3 µM (active) and the compound was classed as inactive.
As for `FC(F)(F)C(F)(F)C(F)(F)C(F)(F)C(F)(F)C(F)(F)C(F)(F)Br`, the result was inactive.
`CCN(Cc1cccc(S(=O)(=O)O)c1)c1ccc(C(=C2C=CC(=[N+](CC)Cc3cccc(S(=O)(=O)O)c3)C=C2)c2ccc(O)cc2S(=O)(=O)[O-])cc1`: the result was inactive.
For `O=C(O)C(F)(F)C(F)(F)F`, the call was inactive.
Take `C#C[C@]1(O)CC[C@H]2[C@@H]3CCc4cc(OC)ccc4[C@H]3CC[C@@]21C`: the compound was called inactive.
Regarding `OCCCC(F)(F)C(F)(F)C(F)(F)F`, the result was inactive.
Take `O=C(O)C(F)(F)C(F)(F)C(F)(F)C(F)(F)F`: the result was inactive.
Take `O=C(O)C=C(C(F)(F)F)C(F)(F)F`: the compound was called inactive.
As for `CCCCOc1ccc(N)cc1`, the compound was classed as inactive.
On the same count and under the same terms, as for `CC/C=C\CCOC(C)=O`, the entry is “inactive”.
For the compound `COC(=O)C1CCC(C(=O)OC)CC1` (centres undefined), the compound was classed as inactive.
As for `FC(F)(F)C(F)(F)C(F)(F)C(F)(F)C(F)(F)C(F)(F)CCS`, the call was inactive.
Consider `O=C(O)C(F)(F)C(F)(F)C(F)(F)C(F)(F)C(F)(F)C(F)(F)C(F)(F)C(F)(F)C(F)(F)C(F)F`, for which the compound was classed as inactive.
Still for that read-out and setting: the entry for `c1ccc(B(c2ccccc2)c2ccccc2)cc1` is “inactive”; for `FC(F)(F)C(F)(F)C(F)(F)N(C(F)(F)C(F)(F)C(F)(F)F)C(F)(F)C(F)(F)C(F)(F)F` it is “inactive”; for `O=S(=O)(O)C(F)(F)C(F)(F)C(F)(F)C(F)(F)C(F)(F)C(F)(F)C(F)(F)F` it is “inactive”.
On the same count and under the same terms, the entry for `O=C(O)C(F)(F)C(F)(F)C(F)(F)F` is “inactive”.
`OCCCC(F)(F)C(F)(F)C(F)(F)C(F)(F)C(F)(F)C(F)(F)C(F)(F)F`: the compound was called inactive.
Take `CCCCCCCCC(F)(F)C(F)(F)C(F)(F)C(F)(F)C(F)(F)C(F)(F)F`: the call was inactive.
As for `FC(F)(F)C(F)(F)C(F)(F)CI`, the result was inactive.
Turning to `FC(F)(F)C(F)(F)C(F)(F)C(F)(F)C(F)(F)C(F)(F)C(F)(F)C(F)(F)F`, the result was inactive.
Consider `Oc1ccc(Nc2ccccc2)cc1`, for which the compound was classed as inactive.
The same measure, in the same setting: the entry for `CCCCCC=O` is “inactive”; for `CC(CCl)OP(=O)(OC(C)CCl)OC(C)CCl` (centres undefined) it is “inactive”; for `C=CC(F)(F)C(F)(F)C(F)(F)C(F)(F)C(F)(F)C(F)(F)C(F)(F)C(F)(F)C=C` it is “inactive”.
On to `O=S(=O)(OCCOC(F)(F)F)C(F)(F)F`, for which the compound was called inactive.

These data come from PubChem BioAssay (EPA / NIEHS).
